Where a name gives a salt, the structure may show the parent alone. ± gives the standard deviation of the averaged measurements.

Results on 40 molecules are retold here after the supplement of paper PMC9262897, “Low-cost anti-mycobacterial drug discovery using engineered E. coli” (Nature Communications, 2022).

The assay has as its system E. coli TESEC Alr+ wild-type control. In words: growth (OD600 after 10 h); higher = more growth (less inhibition). Particulars: compound 0.1 mM; raw OD600 reference: median of DMSO wells 0.49, cell-free background 0.052. The method, then:
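TESEC Mtb Alr E. coli (ΔaraC ΔtolC ΔentC Δalr ΔdadX, arabinose-inducible Mtb Alr) or the Alr+ wild-type control strain, grown in defined M9-fructose medium without D-alanine in 96-well plates with Prestwick library compounds at 0.1 mM and 1% DMSO. Low Alr induction is 0.1 µM arabinose and high induction is 10 mM arabinose.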
`O=C(O)c1ccccc1Nc1cccc(C(F)(F)F)c1` [Flufenamic acid] gave a growth of 0.114 ± 0.0046.
As for `COC(=O)Nc1nc2ccc(SC(C)C)cc2[nH]1` [Methiazole], the figure is 0.523 ± 0.037.
For `O=C1CN(/N=C/c2ccc(-c3ccc([N+](=O)[O-])cc3)o2)C(=O)N1` [Dantrolene sodium salt], the growth came out at 0.446 ± 0.023.
As for `Clc1ccc(COC(Cn2ccnc2)c2ccc(Cl)cc2Cl)c(Cl)c1` (stereo not given) [Miconazole], the figure is 0.137 ± 0.03.
`CC(C)NCC(O)COc1cccc2[nH]ccc12` (stereo not given) [Pindolol] had a growth of 0.474 ± 0.048.
The value for `Clc1ccc(C(Cn2ccnc2)OCc2ccsc2Cl)c(Cl)c1` (stereo not given) [Tioconazole] was 0.0501 ± 0.00075; that for `COc1cc(Cc2cnc(N)nc2N)cc(OC)c1OC` [Trimethoprim] was 0.0896 ± 0.0014.
The value for `COc1ncnc(NS(=O)(=O)c2ccc(N)cc2)c1OC` [Sulfadoxine] was 0.594 ± 0.022; that for `Cc1cnc(C(=O)NCCc2ccc(S(=O)(=O)NC(=O)NC3CCCCC3)cc2)cn1` [Glipizide] was 0.506 ± 0.049.
The molecule `COC(=O)Nc1nc2cc(Sc3ccccc3)ccc2[nH]1` [Fenbendazole] had a growth of 0.56 ± 0.072.
As for `Fc1ccc(C(c2ccc(F)cc2)N2CCN(C/C=C/c3ccccc3)CC2)cc1` [Flunarizine dihydrochloride], the figure is 0.234 ± 0.0076; as for `CC[C@@]1(O)C(=O)OCc2c1cc1n(c2=O)Cc2cc3c(CN(C)C)c(O)ccc3nc2-1` [Topotecan], 0.483 ± 0.024.
Molecule `CC(=O)OCC(=O)[C@@]12N=C(C)O[C@@H]1C[C@H]1[C@@H]3CCC4=CC(=O)C=C[C@]4(C)[C@H]3[C@@H](O)C[C@@]12C` [Deflazacort] showed a growth of 0.48 ± 0.068.
As for `COc1cc(NS(=O)(=O)c2ccc(N)cc2)ncn1` [Sulfamonomethoxine], the growth is 0.596 ± 0.092.
As for `CO[C@@]1(NC(=O)C(C(=O)O)c2ccc(O)cc2)C(=O)N2C(C(=O)O)=C(CSc3nnnn3C)CO[C@@H]21` (stereo not given in full) [Moxalactam disodium salt], the figure is 0.04587 ± 5.8e-05; as for `O=C(O)c1cn(C2CC2)c2cc(N3CCNCC3)c(F)cc2c1=O` [Ciprofloxacin hydrochloride monohydrate], 0.0505 ± 0.0005; as for `O=C(O)Cc1ccccc1Nc1c(Cl)cccc1Cl` [Diclofenac sodium], 0.436 ± 0.0056.
As for `C[C@]12CC[C@@H]3c4ccc(O)cc4CC[C@H]3[C@@H]1CCC2=O` [Estrone], the figure is 0.511 ± 0.013.
The value for `C1N2CN3CN1CN(C2)C3` [Methenamine] was 0.59 ± 0.14.
Turning to `O=C(O)CCC(=O)Nc1ccc(S(=O)(=O)Nc2nccs2)cc1` [Succinylsulfathiazole], the growth was 0.455 ± 0.037.
Turning to `COc1cc2nc(N3CCN(C(=O)C4COc5ccccc5O4)CC3)nc(N)c2cc1OC` (stereo not given) [Doxazosin mesylate], the growth was 0.0495 ± 0.0017.
The value for `CCN(CC)C(=S)SSC(=S)N(CC)CC` [Disulfiram] was 0.443 ± 0.066.
In turn, `CO[C@H]1/C=C/O[C@@]2(C)Oc3c(C)c(O)c4c(O)c(c(/C=N/N5CCN(C)CC5)c(O)c4c3C2=O)NC(=O)/C(C)=C\C=C\[C@H](C)[C@H](O)[C@@H](C)[C@@H](O)[C@@H](C)[C@H](OC(C)=O)[C@@H]1C` [Rifampicin] gave a growth of 0.05337 ± 0.00042.
`CC[C@]12CCCN3CCc4c(n(c5ccccc45)[C@@](O)(C(=O)OC)C1)[C@@H]32` [Vincamine] showed a growth of 0.503 ± 0.059.
Molecule `CCCCC1=NC2(CCCC2)C(=O)N1Cc1ccc(-c2ccccc2-c2nnn[nH]2)cc1` [Irbesartan] gave a growth of 0.528 ± 0.12.
In the case of `O=C(NCCNCC(O)COc1ccc(O)cc1)N1CCOCC1` (stereo not given) [Xamoterol hemifumarate], the growth came out at 0.631 ± 0.0095.
Turning to `CN1CCN2c3ccccc3Cc3ccccc3C2C1` (stereo not given) [Mianserine hydrochloride], the growth was found to be 0.4446 ± 0.0027.
As to `CC[C@H]1OC(=O)[C@H](C)[C@@H](O[C@H]2C[C@@](C)(OC)[C@@H](O)[C@H](C)O2)[C@H](C)[C@@H](O[C@@H]2O[C@H](C)C[C@H](N(C)C)[C@H]2O)[C@](C)(O)C[C@@H](C)CN(C)[C@H](C)[C@@H](O)[C@]1(C)O` [Azithromycin], the growth turned out to be 0.0526 ± 0.00017.
As for `C=C1C[C@H]2[C@@H]3C=C(C)C4=CC(=O)CC[C@]4(C)[C@H]3CC[C@]2(C)[C@@]1(OC(C)=O)C(C)=O` [Melengestrol acetate], the figure is 0.205 ± 0.053; as for `Cc1nc2ccccn2c(=O)c1CCN1CCC(C(=O)c2ccc(F)cc2)CC1` [Pirenperone], 0.469 ± 0.013; as for `O=C(Nc1ccccc1)OCC(CN1CCCCC1)OC(=O)Nc1ccccc1` (stereo not given) [Diperodon hydrochloride], 0.405 ± 0.02.
The value for `NC(=O)C(c1ccccc1)(c1ccccc1)[C@@H]1CCN(CCc2ccc3c(c2)CCO3)C1` [Darifenacin hydrobromide] was 0.403 ± 0.013.
As for `CC(=O)OCC1=C(C(=O)O)N2C(=O)[C@@H](NC(=O)Cc3cccs3)[C@H]2SC1` [Cephalothin sodium salt], the figure is 0.447 ± 0.04; as for `Cc1cc(-n2c(=O)[nH]c(=O)n(C)c2=O)ccc1Oc1ccc(SC(F)(F)F)cc1` [Toltrazuril], 0.137 ± 0.043; as for `OC(CCCN1CCCCC1)(c1ccccc1)c1ccccc1` [Diphenidol hydrochloride], 0.48 ± 0.034.
The molecule `CCC(C)(CN(C)C)OC(=O)c1ccccc1` (stereo not given) [Amyleine hydrochloride] had a growth of 0.586 ± 0.017.
The value for `COc1cc(C(=O)N2CCOCC2)cc(OC)c1OC` [Trimetozine] was 0.616 ± 0.021; that for `COc1ccc2c(c1)c(CC(=O)OCC(=O)O)c(C)n2C(=O)c1ccc(Cl)cc1` [Acemetacin] was 0.363 ± 0.021; that for `CC(C)(C)C(=O)OCOC(=O)[C@@H]1N2C(=O)[C@@H](/N=C/N3CCCCCC3)[C@H]2SC1(C)C` [Pivmecillinam hydrochloride] was 0.509 ± 0.096.
The molecule `Cc1cnc(NC(=O)C2=C(O)c3ccccc3S(=O)(=O)N2C)s1` [Meloxicam] had a growth of 0.461 ± 0.023.
